The supplement of paper PMC12632987
The full ranking holds about 1,800 sequences; the median of “median log2 fold change of GCK-ALFA target abundance (FLAG IP / Myc IP barcode read proportion)” is about 0.14, and the lowest 2% start at about -0.84. The entries come from a sample that favours the lowest values as a whole.

T1: TRAF2, Q12933
T1 chain: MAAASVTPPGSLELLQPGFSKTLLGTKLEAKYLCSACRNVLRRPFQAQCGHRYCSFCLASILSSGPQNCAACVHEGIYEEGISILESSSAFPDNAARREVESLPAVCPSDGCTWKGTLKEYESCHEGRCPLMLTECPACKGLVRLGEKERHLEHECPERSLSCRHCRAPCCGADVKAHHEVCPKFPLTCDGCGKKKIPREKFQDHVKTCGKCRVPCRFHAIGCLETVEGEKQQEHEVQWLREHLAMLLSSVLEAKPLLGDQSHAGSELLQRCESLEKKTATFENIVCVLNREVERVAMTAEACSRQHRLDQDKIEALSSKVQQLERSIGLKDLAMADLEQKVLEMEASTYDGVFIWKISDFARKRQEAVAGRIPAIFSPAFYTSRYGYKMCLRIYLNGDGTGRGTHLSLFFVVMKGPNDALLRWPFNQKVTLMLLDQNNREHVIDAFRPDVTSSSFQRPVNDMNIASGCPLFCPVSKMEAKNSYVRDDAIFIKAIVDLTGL

B1: traf2_out_11_155_685 (protein)
chain: EEKQKINNELVDKISEIADKAKAEARAIAAATAAAHPEAAAALAATLEASAGFGLSSFLGRLAATFRALGLADAAAQVEALRAQAQKEMNAAVKEAEEKL
B2: traf2_out_11_169_804 (protein)
chain: EEAEKNREINDFALELNDEAVARLEEAALALAREAGLDPEEVRAIFEAHKGKSLSAVAAALIRHFRERGAEAAAEAVLALYEELKEEINKKMTEKIKELE
B3: traf2_out_18_3_1946 (protein)
chain: SEEERKKYSEKLDEVFDDTGAEILARARALVAEDPRFQPALDAIEAIAARGPRPATMANTLIDALRALGYEEEAAAVEEYYSEKAKEASELIKKYEEAIK
B4: traf2_out_17_178_1710 (protein)
chain: SKAEARATISAATDRMIDLAEAAAAELLAIAEAEGDLSPEELAELRRARRLGSARTTLALMRRAIPKLKSAERVQALLDRFEAEYAALAKEIAAALEKYE
B5: traf2_out_17_178_1731 (protein)
chain: SREEILKKISEKADELLDTNKEAMDELRKIAEKEGVLTPELREKLDAVHRNANLYALEEVFDEVIEKTKSKEEVEKLKEETSKKMRELNKEIQALVEELE
B6: traf2_out_6_156_2382 (protein)
chain: DIEKILEEAKKKIEELIKKLSKAPESKKIRYINEIAGTVYRALQKLRDLGASLEELKEFTEEIKKFVEEQLEKYGLDESTKNLILSSINAVGEVALREAA
B7: traf2_out_20_3_2262 (protein)
chain: DELRAKAEAALAEAEALLAELAPRLPAADAARLQELLDAAKAAFATDLRDALVYLSELRRLALALAEEARAAGDAALAAALEALADAVGRAANYVYKIIE
B8: traf2_out_20_38_2004 (protein)
chain: SEEEEEEKRLEKIIQAANDALDAWEARFAALKAEGKSVEEIAEIAKEEIRRLLTAAGLEEEAEELVAQVDLVLDSPDAERLIARILARAAALVTQKKLQE
B9: traf2_out_20_38_2006 (protein)
chain: SEEEEEEKRLQKIIDAANEELDRWEKEIEELRAEGKSVEEIAEIAKKRIREMLTAAGLEEEAEELIAQVDTVLDSPDAERAIARILARAAALVTQKKLQE
B10: traf2_out_11_131_660 (protein)
chain: MDAVATARSAAERVDALLALAETLSPEERHRLALHALDTIEAVAEYLTSHVSTMTKEEVKEAARILREARDRVLALDPRVAPEAAEVEEAIKKLLEAAEE
B11: traf2_out_12_161_940 (protein)
chain: SSEHFQELSDVANKAFDKAQEIVDRVAEVSPALRPTFLAVARSLTLPVEEARAILDAAIAAHEAELTPEQLAEVRALGDELLAIQKEAQEEIKKIQEKYR
B12: traf2_out_3_89_2294 (protein)
chain: SMEQEKKLEEMRKRMEAYLRGFERSARWVARQMVADGMSLDTIRGVLEAARTALLEVLRESAEEAGLSPEQIEELVEEARERLERIVEEVVEEARREREA
B13: traf2_out_16_171_1431 (protein)
chain: SAEEKEKALKEEIDKERDDIIERMETAVEVTPLISKETGLTVEQIAKGFRSTMDDRIEALKKKYEEAAKTASEEVKKYMKERLEEIEKAKEEALKKILEI
B14: traf2_out_13_95_1115 (protein)
chain: SKELAEKIMEISDKALDQANALLDALEAKIKASGKLAPEVAAALAAAKKSTISTAIHTLKELAKKYPEFKADFEATIAQLEQIRRDAGREVAKLIKEEKE
B15: traf2_out_16_104_1404 (protein)
chain: AEAKQAEFDAIIAELEAIADKLQKIANKLYKLYLKADPETKVKLSDALVKASEARRAALEAAERAREARETGGDLAEARAALAKAKEEAAKVEKEVKELE
B16: traf2_out_17_162_1515 (protein)
chain: SALEEELAKLEKELKKIEKELKELKEKLKDLDKMSKEELTDLLVEASEARRRALELAERLEELKPEIGEERAGKLIAEARKLAEELQKIANKIYKKLEEK
B17: traf2_out_14_149_1232 (protein)
chain: SAEQEKLRAAAEINAEIAAALDEVLALLDAGKVEEAKALLRATIAELRARGAAHGITVSGLFVLEEILALLDTDVEAAKAAAAAARARARNAAEAFREMA
B18: traf2_out_20_3_2202 (protein)
chain: EELEKKLEEELEKAEELLKKAKELADPETAKKLDELIKRLKESRELSYEDRLVELSEIRREVLLLAQQAKAEGNEELAKVLEEAAEAINRAKNLVYKIIE
B19: traf2_out_13_95_1184 (protein)
chain: SEETKKKINEIADDMLEKVEKILTELAEKVKDDPEVKKAVEEIKKTAVTKGIHTAIGELKELAKKYPEYKELINEAIEKIEEIRREAGKKVAEILKEEEE

Biological target: T1, TRAF2, Q12933
Test: median log2 fold change of GCK-ALFA target abundance (FLAG IP / Myc IP barcode read proportion) (log2 ratio); each designed protein is fused to an ALFA-tag nanobody in HEK293 cells to bring the named protein to FLAG-tagged glucokinase (GCK); Myc marks an untargeted standard; higher = target protein stabilised (more abundant)
Conditions: target protein: 3xFLAG-MCP-GCK-ALFA reporter; HEK293 landing pad (RPLP)
Protocol: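 LABEL-seq trans screen in HEK293 landing-pad cells. Each de novo designed 100-aa effector handle, binding the indicated effector (E3 ligase, DUB or autophagy protein), is fused to a constant NbALFA target handle and induced with 2 ug/mL doxycycline. A FLAG-MCP-GCK-ALFA target and a Myc-MCP standard reporter were transfected, and after 48 h circRNA barcodes were recovered by anti-FLAG and anti-Myc IP and sequenced. The value is the median across barcodes (at least 3 per design) of log2(FLAG/Myc read-proportion ratio), with the two transfection replicates pooled. Negative values mean degradation and positive values mean stabilisation of the target.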

Row | Binder | median log2 fold change
1 | B1 | 0.177
2 | B2 | 0.243
3 | B3 | 0.267
4 | B4 | -0.136
5 | B5 | 0.639
6 | B6 | 0.0808
7 | B7 | 0.219
8 | B8 | -1.04
9 | B9 | -0.29
10 | B10 | 0.0927
11 | B11 | -1.56
12 | B12 | -0.433
13 | B13 | 0.175
14 | B14 | -0.178
15 | B15 | 0.341
16 | B16 | 0.222
17 | B17 | 0.339
18 | B18 | -0.0195
19 | B19 | -0.726
